These results are taken from the OligoGym collection.
Note: reference of the scale not given here.

One assay deals with PLS1. The assay is described as follows: pooled miR-30 sensor sort-seq; sequence = guide strand. Conditions: shRNA.
For the sequence TATCTTTGCTTTTTAATTCTTG, the sensor-assay potency score (higher = more potent) is -0.576. TGTGCTTATAGATTTATCCTTG: the sensor-assay potency score (higher = more potent) is 0.0263. Same read-out and setting: with ATTCCTTTCATTTAGGTCCTGC the figure was 0.408.

A further assay addresses PLTP. The description is as above. To be noted: shRNA.
The sequence TTGAGCAGGACCGTCCCTGCGT registered a sensor-assay potency score (higher = more potent) of -0.0816. Sequence ACATTGGACACTTTCATCCGTC registered a sensor-assay potency score (higher = more potent) of 0.0628.

Consider TTAAATTGGGTACAGCTTCAAA, for which the sensor-assay potency score (higher = more potent) is -1.22. On the same count and under the same terms, the same measure for TTGGACACTTTCATCCGTCCAG: -0.0718; for ATAGATTCGGAACCTGCGCAGG: -1.18; for TACACCTTCAAGAACCAGTAGA: -0.191. Regarding TACAGCTTCAAATCCCGTCTTC, the sensor-assay potency score (higher = more potent) is -0.171. As for TTGAAGCATCAGCTCCTGCTGT, the sensor-assay potency score (higher = more potent) came out at 0.293.

In turn, TTGGAATAGATTCGGAACCTGC had a sensor-assay potency score (higher = more potent) of -0.704. Regarding TCATACACCTTCTTGAAGGTTC, the sensor-assay potency score (higher = more potent) is -0.197. On the same count and under the same terms, with TTCTTCTCAATCACCTCTCGCA the figure was -0.149; with TCATACACCTTCAAGAACCAGT, 0.217.
